This is an account of results in PubChem BioAssay AID651871 (Sanford-Burnham Center for Chemical Genomics, 2012).

The assay concerns H9c2. As to the kind of experiment: protection of cardiomyocytes from stress damage, SAR follow-up, cell-based, panel, H9c2 and HL-1, ATP luminescence, set 2 (AID 651871).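 Also: cells exposed to stressor for 2 h before ATP readout; reference of the scale not given here.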 The note with it: H9c2/HL-1 cardiomyocytes, H2O2 oxidative stress, with H2O2, run 2, at 39.5 µM (top of the series).

Take `COc1ccc2c(c1OC)C(=O)N1c3ccccc3C(=O)N(Cc3cccc(Cl)c3Cl)C21` (stereo unspecified): the activity (protection/inhibition) worked out at 48.1%.
